# Source: PubChem BioAssay (National Center for Advancing Translational Sciences (NCATS))
# uPA generation: inhibitors of cell surface uPA generation; cell surface uPA generation assay, qHTS; Potency, µM (top dose mostly 38.3 µM), for inactives: at the highest dose activity change, negative = inhibition, hits mostly inhibitors; actives 0.31% (n = 330,000); active = well fitted inhibition curve with a large enough effect; inconclusive = small, poorly fitted or top-dose-only effect; inactive = no such curve, though single readings can be large or run the other way; tested in mouse RAW 264.7 cells; also: % is scaled to controls: 0 for no effect and ±100 for the full control effect; nearly all actives have a fitted effect of over 55% in size
# RORgamma inh: ROR gamma (mouse) transcription inhibition | Potency, µM (titrated, usually from 53.6 µM), for inactives: at the highest dose activity change, negative = inhibition, actives largely listed as inhibitors | Drosophila S2 Gal4-RORgamma UAS-luciferase reporter, 20 h | actives 5.4% (n = 310,000) | P51450; also: % is scaled to controls: 0 for no effect and ±100 for the full control effect; nearly all actives have a fitted effect of over 60% in size
# Target sequence (P51450 whole entry, looked up, the tested form may be a part): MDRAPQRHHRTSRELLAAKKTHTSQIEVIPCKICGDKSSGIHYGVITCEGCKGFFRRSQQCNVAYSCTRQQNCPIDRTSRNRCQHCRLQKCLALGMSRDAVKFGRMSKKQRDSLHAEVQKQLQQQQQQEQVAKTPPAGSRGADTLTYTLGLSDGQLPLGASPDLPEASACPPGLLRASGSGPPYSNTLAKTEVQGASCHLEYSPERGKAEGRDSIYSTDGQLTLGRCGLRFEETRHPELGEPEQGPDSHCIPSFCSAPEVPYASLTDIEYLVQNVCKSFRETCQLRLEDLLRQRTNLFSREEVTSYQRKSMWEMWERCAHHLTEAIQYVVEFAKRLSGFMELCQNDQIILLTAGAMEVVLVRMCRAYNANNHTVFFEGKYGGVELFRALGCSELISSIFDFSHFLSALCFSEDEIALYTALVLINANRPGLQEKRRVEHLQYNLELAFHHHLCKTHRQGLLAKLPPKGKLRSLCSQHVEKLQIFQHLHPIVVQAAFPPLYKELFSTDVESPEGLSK
#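 Luminescence from a UAS-regulated Photinus luciferase reporter in stably transfected Drosophila Schneider cells is measured; decreased signal marks ROR gamma inhibition. Fusion expression is induced by 700 uM copper sulfate for 20 hr.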
# VP16 counter: inhibits Gal4-VP16 luciferase reporter, ROR gamma counter-screen; Potency, µM (doses to about 53.6 µM), for inactives: at the top dose activity, negative = inhibition, hits mostly inhibitors; actives 3.5% (n = 310,000); Drosophila S2 Gal4-VP16 UAS-luciferase, luminescence, 20 h;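 also: Gal4-VP16 expression switched on by copper sulfate through the metallothionein promoter; % is scaled to controls: 0 for no effect and ±100 for the full control effect; nearly all actives have a fitted effect of over 50% in size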
# Chronic BCR inh: chronic active BCR signaling inhibition | ABC-DLBCL IkBa-CBG/CBR reporter, luminescence ratio, 4 h | Potency, µM (highest dose often 46.1 µM), without a hit: at the top dose activity change, negative = inhibition, most hits filed as inhibitors | actives 0.05% (n = 340,000); active = well fitted inhibition curve with a large enough effect in the signal ratio, with a control signal flat, not every such curve was filed as active; inconclusive = small, poorly fitted or top-dose-only effect, or effect the other way, or a change in a side signal; the % refers to the signal ratio;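 also: plate controls were basal doxycycline-induced cells for no effect and cells given 10 µM MG132 for full effect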
#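 Doxycycline induced both beetle luciferases in TMD8 lymphoma cells; IKK-driven degradation limits the IkappaBalpha-fused green signal, while red luminescence normalises for cell number and nonspecific effects. Compounds tested up to 46 uM, 4 hrs.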
# Mito fusion act: mitochondrial division inhibition or fusion activation | S. cerevisiae fusion-defective mutant growth rescue, CellTiterGlo 48 h | AID 485298 | Potency, µM (titrated, usually from 46.1 µM), for the others: top-dose growth rescue (activation), hits mostly activators | actives 0.23% (n = 320,000); also: % of control where 0% means no effect; nearly all actives have a fitted effect of over 45% in size
#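 Compounds are tested for their ability to restore growth of mitochondrial fusion-defective yeast strains at non-permissive 37C in YPEG medium over 48 hours. Viability is quantified by luciferase luminescence.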
# a7 integrin act: integrin-mediated muscular dystrophy alleviation activation; Potency, µM (top dose mostly 38.3 µM), inactives show at the top dose activation, hits mostly activators; alpha7betagal myoblasts, beta-gal FDG fluorescence, 48 h; actives 0.064% (n = 350,000);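 also: 100% = response of the positive control SU9516; nearly all actives have a fitted effect of over 60% in size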
#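 Alpha7betagal+/- myoblasts (passage 13) were plated 16-24 hr, then exposed to compounds (1:260 dilution of DMSO stock) for 48 hours at 37C. After MPER lysis, β-galactosidase reporter activity was read as FDG fluorescence (ex 480/em 540) after 30 minutes.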
# An asterisk follows results filed as active; ? = inconclusive; · = no result given; [ ] = dose if it differs, or a comment. Only some compounds are listed: those with a hit (about 5.5% of all), similar ones and a draw of the others. Unless noted, calls follow the shape of the dose curve; as a rule, active = well fitted curve in the direction sought with a large enough effect; inconclusive = small, poorly fitted or top-dose-only effect, or another doubt; inactive = no such curve, though single readings can be large; an effect the other way counts as inactive or inconclusive. Potency is read from the fitted curve at half-maximal effect.
SMILES,uPA generation,RORgamma inh,VP16 counter,Chronic BCR inh,Mito fusion act,a7 integrin act
O=C(CCN1CCN(C(c2ccccc2)c2ccccc2)CC1)N/N=C/c1ccc(O)cc1O,-7%,14µM*,-19%,?,0%,1%
Cc1c(C(=O)N(Cc2ccc(Cl)cc2)C2CCS(=O)(=O)C2)oc2ccccc12 (centres undefined),-4%,7%,1%,-4%,14µM*,-8%
O=C(O)c1ccccc1/C=N/Nc1nc(N2CCCCC2)nc(N2CCCCC2)n1,·,-25%,-1%,3%,-12%,·
COc1cccc(/C=N/NC(=O)CNC(=O)COc2ccccc2)c1O,?,0.28µM*,1µM*,1%,2%,-23%
Cc1cc2n(n1)CCC(=O)N2Cc1ccc(C(=O)Nc2ccc(F)cc2F)cc1,·,·,·,0%,·,·
O=C(NC(=S)Nc1c(Cl)cc(Cl)cc1Cl)c1ccccc1,·,·,·,·,·,9%
Cc1ccc(C2=Nc3ccccc3N(C(=O)c3ccccc3)C(C)C2)cc1 (centres undefined),2%,-1%,0%,?,20µM*,5%
CCc1ccc(/C=N/NC(=O)c2ccccn2)cc1,-14%,10µM*,?,?,-1%,22%
CCOC(=O)c1ccc(NC(=S)NCCc2ccccc2)cc1,8%,8.9µM*,?,?,1%,13%
COc1ccc2c(c1)C1=C(CC2)C(c2ccc(C)cc2)NC(=S)N1 (centres undefined),9%,0.71µM*,2.8µM*,5%,-10%,-18%
OCCCc1nc2ccccc2n1CCc1ccccc1,·,-12%,-3%,?,2%,-17%
Cc1cc(C(F)(F)F)nn1Cc1n[nH]c(=S)n1Cc1ccccc1,3%,?,6.3µM*,6%,0%,6%
Cc1ccc(C2NC(=NCc3ccccc3)Nc3nc(C)cc(=O)n32)cc1 (centres undefined),0%,-19%,?,?,-2%,-13%
COc1ccc(OC)c(-c2cnc(OC(C)(C)C)nc2OC(C)(C)C)c1,2.2µM*,?,-17%,?,0%,0%
C[C@]12CCC[C@H](O1)[C@H]([C@@H](O)c1ccccc1)O2,-3%,·,·,2%,-1%,9%
Cc1ccc2nc(C)cc(N/N=C/c3ccccc3O)c2c1,?,5.6µM*,7.9µM*,-7%,-6%,-31%
CCCN1CCC(=O)N(C(CSc2ccc(OC)cc2)CC(C)C)CC1 (centres undefined),·,39%,-12%,·,·,·
Cc1ccc(CC(=O)Nc2nc3ccccc3[nH]2)cc1C,3%,3.2µM*,-27%,-10%,-7%,-7%
COc1cccc(/C=N/Nc2ncnc3scc(-c4ccccc4)c23)c1OC,-11%,4µM*,3.2µM*,?,8%,-54%
CCCOC(C(=O)OC1CCN(C)CC1)(c1ccccc1)c1ccccc1,·,-25%,1%,·,·,·
COc1cc(NC(=S)NCc2ccco2)cc(OC)c1OC,4%,11µM*,20µM*,?,3%,8%
CC(=O)/C(=N\Nc1ccccc1)Oc1ccc(Br)cc1,1%,·,·,·,·,16%
O=C(Nc1ccon1)c1ccc(F)c(S(=O)(=O)N2CCCCC2)c1,0%,21%,-6%,5%,3%,1%
CCn1c(SCc2ccccc2Cl)nc2nc3c(cc2c1=O)CCCC3,-2%,11µM*,?,-1%,20%,3%
Cc1ccc2oc(=O)c(/C=C(\O)c3cccs3)nc2c1,-8%,?,?,?,1%,-3%
Nc1cccc(-n2nncc2-c2ccc(Cl)cc2)c1,·,-1%,-13%,1%,-4%,·
Cc1ccc(S(=O)(=O)n2cc(-c3ccccc3)c3ccccc32)cc1,1.1µM*,·,·,?,?,-12%
